Experimental findings from PubChem BioAssay (NCATS) are described below.

Common to all, as to experiment: qHTS profiling for inhibitors of Plasmodium falciparum proliferation (AID 504749); note: nearly all actives have a fitted effect of over 60% in size
Holding throughout (conditions): P. falciparum in erythrocytes, SYBR Green DNA, 72 h; series mostly up to 28.7 µM
A general note: Quantitative high-throughput screening tests each substance at several concentrations.

Test [1] concerns P94_40. An outline of the steps: (§1)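 SYBR Green fluorescence of parasite DNA, read after lysis and overnight dark incubation, measured growth over 72 h in erythrocyte culture at 0.3% parasitemia and 2.5% hematocrit. Data normalised to DMSO and 0.29 uM artemisinin, with plate-drift correction.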
Test [2] relates to PAD. An outline of the steps: as §1
The subject of test [3] is PC15. An outline of the steps:
as §1

Test [4] concerns PC26. An outline of the steps:
as §1

The test system of test [5] is PC49. An outline of the steps:
as §1

The subject of test [6] is SC27B. An outline of the steps: as §1
Test [7] has as its system TAB109. An outline of the steps:
as §1

For test [8], the system named is TAB113. An outline of the steps:
as §1

Test [9] relates to TAB165. An outline of the steps:
as §1

Test [10] relates to W2. An outline of the steps: as §1

SMILES strings stand for the structures. Inconclusive results are not listed. The source made the active and inactive calls. Calls come from the whole dose curve; as a rule, active = well fitted inhibition curve with a large enough effect; inconclusive = small, poorly fitted or top-dose-only effect; inactive = flat fitted curve, though single readings scatter.
Potency is the fitted concentration of half-maximal effect.

As for `CCOC(=O)NC(O)C(Cl)(Cl)Cl` (stereo not given), the Potency result in test [1], in [2], in test [3], in test [4], in test [5] and in test [6] was “inactive” each time. Also, the Potency entry in test [7], in [8], in test [9] and in test [10] was “inactive” throughout.
In the case of `c1cc2c(c(N3CCNCC3)c1)OCCO2`, the Potency result in test [1], in test [2], in [3], in [4], in test [5] and in test [6] was “inactive” throughout. In addition, the Potency result in [7], in test [8], in test [9] and in test [10] was “inactive” in each case.
For the compound `CC(C)(O)C(Cl)(Cl)Cl`, the Potency was 2.51 µM (active) in test [1]; 3.55 µM (active) in test [2]; 2.24 µM (active) in test [3]; 8.49 µM (active) in [4]; 7.08 µM (active) in test [5]; 4.47 µM (active) in test [6]. The Potency in test [7] is 3.16 µM (active); in test [8], 4.47 µM (active); in [9] it was 1.78 µM (active); in [10] it was 1.51 µM (active).
As for `CCN(Cc1ccc(Cl)nc1)/C(=C/[N+](=O)[O-])NC`, the Potency entry in test [1], in [2], in [3], in [4], in [5] and in test [6] was “inactive” in each case. The Potency result in [7], in test [8] and in [9] was “inactive” in each case.
For the compound `CC(C)[N+](C)(CCC(C(N)=O)(c1ccccc1)c1ccccc1)C(C)C`, the Potency entry in test [1], in test [2], in test [3], in test [4], in [5] and in [6] was “inactive” in each case. Besides, the Potency result in test [7], in test [8] and in test [9] was “inactive” in each case.
As to `COP(=S)(OC)Oc1ccc(Sc2ccc(OP(=S)(OC)OC)cc2)cc1`, the Potency entry in [1], in test [2], in test [3], in test [4], in test [5] and in test [6] was “inactive” in each case. In addition, the Potency result in test [7], in [8], in [9] and in test [10] was “inactive” throughout.
On to `CC(C)(C)OC(=O)c1ncn2c1[C@@H]1CCCN1C(=O)c1c(Br)cccc1-2`, for which the Potency result in test [1], in test [2], in [3], in [4], in [5] and in test [6] was “inactive” in each case. Also, the Potency result in test [7], in test [8] and in test [9] was “inactive” in each case.
With `ClC1=C(Cl)C2(Cl)C(CBr)CC1(Cl)C2(Cl)Cl` (stereo not given), the Potency entry in test [1], in test [2], in [3], in test [4], in [5] and in test [6] was “inactive” each time. Besides, the Potency result in test [7], in test [8] and in test [9] was “inactive” in each case.
Take `NC(=O)CN1CCCC1=O`: the Potency result in test [1], in test [2], in [3], in test [4], in test [5] and in test [6] was “inactive” each time. The Potency entry in test [7], in test [8], in [9] and in test [10] was “inactive” each time.
For `Oc1c(Br)cc(Br)cc1Br`, the Potency entry in test [1], in [2], in test [3], in [4], in [5] and in [6] was “inactive” throughout. Moreover, the Potency result in test [7], in test [8], in test [9] and in [10] was “inactive” each time.
On to `CCC(=O)O[C@H]1CC[C@H]2[C@@H]3CCC4=CC(=O)CC[C@]4(C)[C@H]3CC[C@]12C`, for which the Potency entry in [1], in test [2], in test [3], in test [4], in test [5] and in test [6] was “inactive” in each case. Moreover, the Potency result in test [7], in test [8], in test [9] and in test [10] was “inactive” each time.
For `C[N+](C)(C)CCOC(=O)C(O)(c1ccccc1)c1ccccc1`, the Potency entry in test [1], in test [2], in test [3], in test [4], in [5] and in test [6] was “inactive” in each case. Also, the Potency result in [7], in test [8], in test [9] and in test [10] was “inactive” each time.
Take `OC(O)C(Cl)(Cl)Cl`: the Potency result in [1], in test [2], in test [3], in [4], in test [5] and in test [6] was “inactive” in each case. The Potency entry in [7], in [8] and in [9] was “inactive” in each case.
Take `Clc1ccc(CO/N=C(\Cn2ccnc2)c2ccc(Cl)cc2Cl)c(Cl)c1`: the Potency in test [1] is 2.82 µM (active); in test [2] it was 2.51 µM (active); in test [3], 3.16 µM (active); in [4], 4.26 µM (active); in test [6], 3.16 µM (active); in test [7], 3.55 µM (active). The Potency in test [8] is 2.51 µM (active); in test [9] it was 1.41 µM (active); in test [10], 1.69 µM (active).
In the case of `C=CCOC(Cn1ccnc1)c1ccc(Cl)cc1Cl` (stereo not given), the Potency was 10 µM (active) in test [1]; 8.91 µM (active) in test [2]; 8.91 µM (active) in [3]; 7.57 µM (active) in [4]; 10 µM (active) in test [6]; 7.94 µM (active) in [7]. Further, the Potency is 8.91 µM (active) in test [8], 3.16 µM (active) in [9] and 4.26 µM (active) in test [10].
For the compound `O=C(NC(=O)c1c(F)cccc1F)Nc1cc(Cl)c(OC(F)(F)C(F)C(F)(F)F)cc1Cl` (stereo not given), the Potency in test [1] was 12.6 µM (active); in test [8], 11.2 µM (active). Further, the Potency result in test [3] and in test [4] was “inactive” throughout.
In the case of `O=C1NCN(c2ccccc2)C12CCN(CCCOc1ccc(F)cc1)CC2`, the Potency in test [10] was 5.36 µM (active).
As to `CN1C(=O)[C@@H](NC(=O)c2cc3ccccc3[nH]2)N=C(c2ccccc2)c2ccccc21`, the Potency in [1] is 11.2 µM (active); in test [9] it was 10 µM (active); in test [10], 7.57 µM (active). The Potency result in test [3] and in [5] was “inactive” throughout.
Regarding `CC[C@]1(O)CC[C@H]2[C@@H]3CCC4=CCCC[C@@H]4[C@H]3CC[C@@]21C`, in [1], the Potency is 11.2 µM (active). Also, the Potency entry in [3], in test [4], in [5] and in test [7] was “inactive” in each case.
Consider `CCN(CC)CCOC(=O)C(C)(c1ccccc1)c1ccccc1`, for which the Potency in [10] is 1.35 µM (active).
With `NC(=O)OCCCc1ccccc1`, the Potency entry in test [1], in [2], in test [3], in [4], in test [5] and in test [6] was “inactive” throughout. Besides, the Potency result in [7], in test [8], in test [9] and in test [10] was “inactive” throughout.
Take `CC(C)NCC(O)c1ccc(N)c(C#N)c1` (stereo not given): the Potency result in [1], in [2], in test [3], in [5], in test [6] and in test [7] was “inactive” throughout. Also, the Potency result in test [8], in [9] and in [10] was “inactive” throughout.
With `Nc1ccc(N)cc1`, the Potency result in [5] was “inactive”. Also, the Potency in test [10] was 3.79 µM (active).
